Screening results as filed in PubChem.
HIF-2a inh: inhibitors of HIF-2a; 786-0 RCC cells HIF-2a reporter, luciferase luminescence, overnight; inhibition, % at 18.8 µM; 360,000 compounds, 0.72% hits;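 active means inhibition of the luminescence signal of 40% or more relative to plate controls, in a single-dose primary screen at 18.75 µM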
Peg3 prom inh: reduces Peg3 promoter-driven luciferase expression in HeLa; HeLa PEG-Prom luciferase reporter, luminescence, overnight; inhibition, % at 20 µM; 360,000 compounds, 1.7% hits;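 active means inhibition of at least 50% at 20 µM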
KKLEB tox: reduces viability of KKLEB cystic fibrosis airway cells. activity change (cytotoxicity), % at 5 µM. KKLEB CF airway cells viability, ATPlite luminescence, overnight; active compounds read low; cells stimulated with P. aeruginosa culture filtrate. 360,000 compounds, 0.36% hits;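 active means corrected activity change at or below -50% at 5 µM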
CF NFkB inh: cystic fibrosis NF-kB activation inhibition | 360,000 compounds, 0.86% hits | AID 588850 | KKLEB NF-kB-GFP reporter, PAF-induced, GFP fluorescence overnight | inhibition, % at 5 µM;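 active means at least 50% inhibition at 5 µM, scaled per plate between neutral and stimulator controls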;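 further: PAF is a Pseudomonas aeruginosa culture filtrate used as stimulus; plate controls were PAF-stimulated DMSO wells for no effect and unstimulated DMSO wells for full effect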
Beta2AR agonist: agonists of human beta-2 adrenergic receptor inducing internalization | P07550 | Am2.2-beta2AR cells, FAP receptor internalization, flow cytometry | response, % (test concentration not listed) | 340,000 compounds, 0.43% hits;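 active means response above a set limit, near 3 SD of response in nonfluorescent compounds, cut at about 42% in these data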
Target sequence (P07550 whole entry, looked up): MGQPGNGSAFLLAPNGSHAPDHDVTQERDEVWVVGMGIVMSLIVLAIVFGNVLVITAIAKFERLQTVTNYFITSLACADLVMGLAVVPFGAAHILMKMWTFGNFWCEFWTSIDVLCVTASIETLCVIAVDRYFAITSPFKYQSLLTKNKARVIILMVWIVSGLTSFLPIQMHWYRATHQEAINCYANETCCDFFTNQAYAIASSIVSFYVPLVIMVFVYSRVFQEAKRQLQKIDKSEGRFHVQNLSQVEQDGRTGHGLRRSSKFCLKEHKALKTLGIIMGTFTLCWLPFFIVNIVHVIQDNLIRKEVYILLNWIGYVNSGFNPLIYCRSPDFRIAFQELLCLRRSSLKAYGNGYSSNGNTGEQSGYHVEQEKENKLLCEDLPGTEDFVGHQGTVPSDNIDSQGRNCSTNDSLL
TRPM1 prom inh: reduces MITF-dependent TRPM1 promoter luciferase signal | inhibition, % at 12.5 µM | SK-MEL-5 TRPM1 promoter luciferase, 24 h | 330,000 compounds, 0.83% hits;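 active means mean inhibition across replicates of 60% or more, whatever share of single replicates reaches that level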
CF NFkB conf: confirmation of cystic fibrosis induced NF-kB inhibitors. inhibition, % at 5 µM. 1,300 compounds, 64% hits. shares compounds with CF NFkB inh. KKLEB CF airway cells, PAF-induced NF-kB-GFP fluorescence, overnight; in the data active means inhibition above about 40%;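 further: stimulus PAF is a Pseudomonas aeruginosa filtrate and not platelet activating factor; plate controls were DMSO wells with stimulus for no effect and unstimulated DMSO wells for full effect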
* = called active by the depositor; i = inactive; . = not tested or not shown; ! = repeats disagree. Most compounds without a hit are left out; they make up all but 2.8% or so of the library.

SMILES	HIF-2a inh	Peg3 prom inh	KKLEB tox	CF NFkB inh	Beta2AR agonist	TRPM1 prom inh	CF NFkB conf
Clc1nc(Cl)c2ncn(-c3ccccc3)c2n1	-95.6	80.9*	-24.5	75.6*	16.6	29.7	-14.7
NC(c1csc(NC(=O)Nc2cccc(Cl)c2)n1)c1ccccc1Cl (stereo not drawn)	-42.8	99.5*	-15.6	91.1*	.	.	76.8*
CC(=O)N1CCN(Cc2nc3cc(NC(=O)c4ccccc4)ccc3n2C)CC1	-53.6	-25.8	-3.8	4.4	0.0	-10.6	.
Cc1ccc(F)c(C(=O)N2CCCC(C)(C(=O)NS(=O)(=O)C3CC3)C2)c1F (stereo not drawn)	10.6	0.9	10.7	-14.7	.	.	.
NC(CO)c1csc(NC(=O)Nc2ccccc2Cc2ccccc2)n1 (stereo not drawn)	-1.8	11.2	0.4	2.6	.	.	.
COc1ccc(-c2cc3c(=O)n(CC(=O)NCc4ccc(C)cc4)ncn3n2)cc1	5.3	-1.4	-14.6	54.5*	14.1	-12.9	13.1
Cc1ccc(NC(=O)CSc2ncnc3ccccc23)cc1S(=O)(=O)N1CCOCC1	28.8	19.0	-20.8	55.9*	-13.3	13.2	72.8*
Cc1ccc(S(=O)(=O)Nc2cccc3ncccc23)s1	80.5*	102.6*	5.0	83.3*	36.8	99.6*	108.5*
CCCCC(=O)/C=C/n1c(=S)oc2ccccc21	-43.3	100.6*	-36.3	90.2*	38.8	11.6	-142.9
Nc1c(C(=O)Nc2ccccc2)sc2nc3c(c(-c4ccco4)c12)CCCC3	-163.8	-51.9	-33.6	51.3*	7.1	-19.6	33.8
CCCOc1ccc(C(=O)OCCN(CC)CC)cc1N	-14.5	4.6	4.0	75.2*	-3.3	6.0	16.3
CCOC(=O)C1=C(CC)Nc2ccccc2N=C1NC(=O)Nc1ccc(Cl)c(Cl)c1	-71.9	-15.5	-24.7	56.1*	12.3	-1.6	100.8*
Cc1nc2ccc(C(=O)N3CCC(O)(Cc4ccccc4)CC3)cn2c1N(C)C(=O)CCc1ccccc1	3.5	6.4	-3.0	-4.8	.	.	.
CCOC(=O)c1cc2c(=O)n3ccccc3nc2n(C)c1=NC(=O)c1c(-c2c(F)cccc2Cl)noc1C	10.3	39.9	10.5	-7.2	10.7	-2.5	.
Cc1ccccc1C(=O)NC1CC2CCCC(C1)N2CC(C)C (stereo not drawn)	4.8	-1.4	-3.5	-10.8	.	.	.
CCCNC(=O)C1(C)CCCN(CC(=O)c2ccccc2OC)C1 (stereo not drawn)	13.4	2.7	-1.4	-18.7	.	.	.
CN(Cc1cc(Cl)cc(Cl)c1O)Cc1c(O)ccc2ccccc12	11.7	17.7	-16.6	59.0*	4.9	6.3	8.2
Nc1ccn([C@@H]2O[C@H](CNC(=O)[C@@H](Cc3cccnc3)NC=O)[C@@H](O)[C@H]2O)c(=O)n1	7.2	5.0	6.5	1.6	.	.	.
CC(C)(CO)CNc1ccn2nccc2n1	16.3	-1.7	1.1	52.6*	.	.	60.5*
Cc1onc(-c2ccccc2)c1C(=O)N1CCCSC1=Nc1ccccc1	10.2	4.7	2.3	55.9*!	6.4	0.4	-17.0
Cc1ccnc(NC(=O)CCCOc2cc(=O)n(C)c3ccccc23)c1	i	92.2*	8.9	70.6*	-5.6	4.9	75.8*
C=CCn1c(Oc2ccccc2F)nc2c1c(=O)n(C)c(=O)n2C	21.7	9.9	-15.7	57.2*	-4.8	4.9	63.7*
CCOc1ccccc1NC(=O)C1CCCN1S(=O)(=O)c1ccc2c(c1)C(C)(C)C(=O)N2C (stereo not drawn)	-0.3	-0.5	-5.4	-33.8	.	.	.
C=CCn1c(Oc2cc(C)ccc2C)nc2c1c(=O)n(C)c(=O)n2C	18.9	-2.0	-14.2	26.7	9.0	0.5	.
O=c1c(-c2c(O)cc(O)c3c2O[C@H](c2ccc(O)cc2)CC3)c(-c2ccc(O)cc2)oc2cc(O)cc(O)c12	2.1	46.8	-0.1	75.4*	3.6	-15.3	101.4*
SMILES	HIF-2a inh	Peg3 prom inh	KKLEB tox	CF NFkB inh	Beta2AR agonist	TRPM1 prom inh	CF NFkB conf
O=[N+]([O-])c1ccc2ncnc(Nc3ccc4c(c3)OCCO4)c2c1	13.8	-3.7	-17.2	64.7*	7.5	-1.5	37.5
COCCn1c(=NC(=O)c2sc3ccccc3c2Cl)sc2cc(S(N)(=O)=O)ccc21	18.2	9.8	-45.8	55.1*	23.1	-9.5	23.8
S=c1sc2c(Cl)ncnc2n1-c1ccccc1	83.8*	112.1*	-28.5	78.0*	103.5*	70.4*	24.9
CSC(=Nc1cccc(C)c1)NC#N	3.7	5.4	2.7	-22.5	6.6	12.5	.
CN(C)/C=C/C(=O)c1ccc2noc(-c3ccccc3)c2c1	8.0	4.3	-4.3	56.8*	6.4	-0.5	82.3*
Cc1cc(N2CCOCC2)c2c(N)c(Br)cc(C)c2n1	22.3	13.2	-5.5	65.8*	4.7	0.2	96.7*
CN(C(=O)COc1ccccc1C(=O)NCCOc1ccccc1)c1ccccc1	-10.4	106.3*	-25.6	56.9*	31.6	27.5	23.2
C/C(=C\c1ccc(N)cc1)c1nc2ccccc2[nH]1	-226.9	-306.0	-8.0	-13.8	1.4	-84.7	.
N#Cc1c(-c2ccccc2)cc(-c2ccc(O)cc2)nc1N	-31.5	-1.7	-6.6	-9.3	-10.4	7.4	.
Cc1ccc(NC(=O)Nc2nnc(-c3ccncc3)s2)cc1C	-152.0	-138.6	-29.7	89.7*	20.2	-8.0	77.0*
COc1ccc(OC)c(NS(=O)(=O)c2ccc3[nH]c(=O)[nH]c3c2)c1	10.5	15.2	3.0	-15.4	.	.	.
O=[N+]([O-])c1c(Nc2ccc(O)cc2)cc(N2CCOCC2)c2nonc12	36.1	4.0	-32.6	30.4	-14.8	15.5	.
Fc1cccc(Cl)c1/C=N/Nc1c(Cl)cncc1Cl	-94.6	-60.4	-12.6	52.8*	-1.2	-20.4	67.0*
CC(C)(C)OC(=O)NCCCCCNC(=O)c1nc[nH]c1C(=O)NCC(=O)OCc1ccccc1	-0.3	73.8*	-6.1	73.9*	21.4	16.6	72.3*
O=C1CCCC(=O)N1c1ccc(O)cc1	-1.2	-3.9	-9.2	-4.3	10.6	9.9	.
CC(=O)c1cccc(NC(=O)Nc2cccnc2)c1	-7.4	-18.6	-5.2	56.7*	15.3	-6.0	77.0*
CN(Cc1ccco1)c1ncnc2ccc(-c3ccoc3)cc12	15.6	0.8	-9.7	66.5*	-0.7	-6.6	56.3*
CN1CCC(N2CCN(C3CN(Cc4ccccc4)S(=O)(=O)C3)CC2)CC1 (stereo not drawn)	2.3	-6.4	-2.2	0.8	.	.	.
O=C(c1cccc(OC2CCN(Cc3cccc(OCCO)c3)CC2)c1)N1CCCC1	7.8	13.4	14.5	-23.9	-18.0	6.9	.
Cc1ccc(-c2c(C#N)c(N)n3c(nc4ccccc43)c2C#N)cc1	-1.2	46.8	-36.7	54.9*	7.3	10.4	49.6*
COc1ccc(-c2[nH][nH]c(=O)c2NC(=O)c2ccccc2Br)cc1	6.0	3.0	14.4	-20.4	.	.	.
O=C(Nc1c(-c2ccccc2)[nH][nH]c1=O)c1cccc(C(F)(F)F)c1	4.9	-1.2	-23.4	-21.6	.	.	.
Cc1cc(C)nc(Sc2ncnc(N)c2[N+](=O)[O-])n1	17.9	26.5	-12.0	63.0*	6.3	38.8	63.1*
O=C1C2CCCCN2C(=O)N1CCCCN1CCN(c2cccc(Cl)c2)CC1 (stereo not drawn)	11.4	9.1	10.7	2.6	-7.2	6.3	.
